Screening data from PubChem.
CYP2C9 activ = increases human cytochrome P450 2C9 activity. P11712. recombinant CYP2C9, luciferin-H conversion, luminescence; active compounds read high; factor 1 = untreated enzyme, 0 = blocked. activation factor at 5 µM. 1.4% of 96,000 active. AID 1024;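 active means activation factor of 2 or more for CYP2C9 at a 5 µM dose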;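 further: 0 = sulfaphenazole-blocked wells and 1 = vehicle-only wells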
Target sequence (P11712 whole entry, looked up): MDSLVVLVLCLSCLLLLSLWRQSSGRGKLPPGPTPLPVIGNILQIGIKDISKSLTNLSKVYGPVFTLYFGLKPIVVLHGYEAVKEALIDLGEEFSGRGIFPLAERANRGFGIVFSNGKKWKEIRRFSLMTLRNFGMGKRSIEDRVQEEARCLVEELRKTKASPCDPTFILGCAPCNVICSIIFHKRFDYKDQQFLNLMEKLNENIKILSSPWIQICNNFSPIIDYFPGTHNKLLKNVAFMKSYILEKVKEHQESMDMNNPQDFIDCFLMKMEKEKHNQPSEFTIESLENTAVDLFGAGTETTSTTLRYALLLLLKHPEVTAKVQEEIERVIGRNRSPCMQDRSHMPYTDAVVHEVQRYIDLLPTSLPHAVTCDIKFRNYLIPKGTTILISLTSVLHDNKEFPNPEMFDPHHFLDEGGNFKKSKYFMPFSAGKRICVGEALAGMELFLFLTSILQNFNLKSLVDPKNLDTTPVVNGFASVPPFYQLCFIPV
CYP2C19 act = activators of human cytochrome P450 2C19; 96,000 tested, under 10 active; recombinant CYP2C19, luciferin-H EGE luminescence; active compounds read high; 0 = fully inhibited enzyme, 1 = untreated enzyme; AID 1025; activation factor at 5 µM;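 active means activation factor of at least 2 at 5 µM in the primary screen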;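 further: 0 = wells with 2.5 mM tranylcypromine and 1 = vehicle-only wells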
CYP2C9 inhib = human CYP2C9 inhibition | P11712 | CYP2C9 Supersomes, luciferin-H conversion, luminescence | inhibition, % at 5 µM | 20% of 96,000 active;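 active means blocking of liver enzyme CYP2C9 beyond about 50% at 5 µM, limit read from the data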
PLK1 inh = blocks human PLK1 kinase activity | P53350 | recombinant PLK1 kinase, TR-FRET peptide phosphorylation | inhibition, % at 10 µM | 0.53% of 97,000 active | AID 619;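 active means inhibition of 50% or more in the single-concentration screen; inactive means inhibition below 50%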;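 further: 0% = DMSO max control and 100% = H-89 dihydrochloride min control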
CYP2C19 inh = blocks human cytochrome P450 2C19; CYP2C19 Supersomes, luciferin-H EGE luminescence, 30 min; inhibition, % at 5 µM; 21% of 96,000 active;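 active means CYP2C19 inhibition above a set limit at 5 µM in the primary screen, cut at about 50% in these data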;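 further: plate controls were negative control wells for no effect and 2.5 mM tranylcypromine positive control for full effect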
PLK1 PBD inh = inhibitors of human Plk1 polo box domain binding | P53350 | Plk1 PBD phosphopeptide binding, fluorescence polarization | inhibition, %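 (tested at about 20 µM)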 | 0.13% of 97,000 active | AID 693; in the data active means inhibition above about 34%, passing the limit was not always enough
* marks the source's active call; other numbers are inactive results. Shown are actives, neighbours in structure and some others; about 28% of the full set was active somewhere.

For Cn1c(NC(=O)c2cc(Br)ccc2Cl)cc(=O)n(C)c1=O the results were CYP2C9 activ 0.7, CYP2C19 act 0.4, CYP2C9 inhib 29, PLK1 inh -3, CYP2C19 inh 59* and PLK1 PBD inh -4.
For COc1ccccc1CNC(=O)C1CC(c2cccc([N+](=O)[O-])c2)=NO1 (stereo not given) the results were CYP2C9 activ 2.5*, CYP2C19 act 0.7, CYP2C9 inhib -150, PLK1 inh -5, CYP2C19 inh 30 and PLK1 PBD inh 12.
`COCCCNC(=O)Cn1nc(-c2ccccc2OC)ccc1=O` gave CYP2C9 activ 1.3, CYP2C19 act 1, CYP2C9 inhib -29, PLK1 inh -11, CYP2C19 inh -2 and PLK1 PBD inh 9.
For CCSc1oc(-c2ccccc2)nc1S(=O)(=O)c1ccccc1 the results were CYP2C9 activ 1.8, CYP2C19 act 1, CYP2C9 inhib -82, PLK1 inh -1, CYP2C19 inh 4 and PLK1 PBD inh -22.
CCCCN(C(=O)NC(=O)Nc1c(C)cc(C)cc1C)S(C)(=O)=O was read as CYP2C9 activ 0.7, CYP2C19 act 0.6, CYP2C9 inhib 25, PLK1 inh -7, CYP2C19 inh 37 and PLK1 PBD inh -20.
CCOc1cccc(C2C(C(=O)c3ccc(C)o3)=C(O)C(=O)N2c2nccs2)c1 (stereo not given) was read as CYP2C9 activ 0.7, CYP2C19 act 0.7, CYP2C9 inhib 29, PLK1 inh -5, CYP2C19 inh 33 and PLK1 PBD inh 12.
For COC(=O)c1ccccc1NC(=O)C1CCCC1 the results were CYP2C9 activ 1.4, CYP2C19 act 0.4, CYP2C9 inhib -39, PLK1 inh -6, CYP2C19 inh 57* and PLK1 PBD inh -11.
Screening COC(=O)c1sc2cc(C(F)(F)F)cnc2c1-c1ccccc1 returned CYP2C9 activ 0.4, CYP2C19 act 0.7, CYP2C9 inhib 59*, PLK1 inh -8, CYP2C19 inh 27 and PLK1 PBD inh -25.
CS(=O)(=O)N1CCCC(c2nc(-c3ccc(S(=O)(=O)NCc4ccccc4)cc3)no2)C1 (stereo not given) was read as CYP2C9 activ 0.8, CYP2C19 act 0.8, CYP2C9 inhib 18 and CYP2C19 inh 17.
CCN(CC)c1ccc(C2C(C(C)=O)C(=O)CC(C)(O)C2C(C)=O)cc1 (stereo not given) was read as PLK1 inh -8 and PLK1 PBD inh 9.
For CCOC(=O)N1CCC(NC(=O)CCc2nc(-c3ccc(C)cc3)no2)CC1 the results were CYP2C9 activ 0.3, CYP2C19 act 0.6, CYP2C9 inhib 73*, PLK1 inh -8, CYP2C19 inh 41 and PLK1 PBD inh 2.
`COc1ccc(C(=O)N2CCSC2=S)cc1OC` gave CYP2C9 activ 2.1*, CYP2C19 act 1, CYP2C9 inhib -112, PLK1 inh -10, CYP2C19 inh 3 and PLK1 PBD inh 20.
`O=C(c1ccc(O)cc1)c1ccc(C(=O)c2ccc(O)cc2)cc1` gave CYP2C9 activ 0.3, CYP2C19 act 1.1, CYP2C9 inhib 69*, PLK1 inh 0, CYP2C19 inh -5 and PLK1 PBD inh -1.
For CCOC(=O)c1ccc(NCc2nc3ccccc3[nH]2)cc1 the results were CYP2C9 activ 0.3, CYP2C19 act 0.9, CYP2C9 inhib 65*, PLK1 inh -18, CYP2C19 inh 15 and PLK1 PBD inh -38.
Screening CCOC(=O)c1ccc(Cn2c(-c3ccccc3)nnc2-c2ccccc2)o1 returned CYP2C9 activ 0.4, CYP2C19 act 0.7, CYP2C9 inhib 58*, PLK1 inh -9, CYP2C19 inh 31 and PLK1 PBD inh 18.
Screening CCCn1c(N)c(C(=O)CSc2nnc(-c3ccco3)n2Cc2ccccc2)c(=O)[nH]c1=O returned PLK1 inh -7 and PLK1 PBD inh 26.
`COc1ccc(C(=O)N2CCN=C2SCc2cccnc2)c(OC)c1` gave CYP2C9 activ 0.4, CYP2C19 act 0.1, CYP2C9 inhib 62*, PLK1 inh -9, CYP2C19 inh 88* and PLK1 PBD inh 22.
For O=C(Nc1ccc(F)cc1)N(CCCN1CCOCC1)Cc1cc2cc3c(cc2[nH]c1=O)OCCO3 the results were CYP2C9 activ 0.9, CYP2C19 act 0.6, CYP2C9 inhib 15, PLK1 inh -6, CYP2C19 inh 36 and PLK1 PBD inh 19.
Screening CCOC(=O)c1cnn(-c2ccccc2)c1-n1cccc1 returned CYP2C9 activ 0.7, CYP2C19 act 0.4, CYP2C9 inhib 27, PLK1 inh -5, CYP2C19 inh 55* and PLK1 PBD inh -16.
`CCN(CC)CCCN1C(=O)C(=O)/C(=C(/O)c2ccc3c(c2)CC(C)O3)C1c1ccncc1` (stereo not given) gave CYP2C9 activ 0.9, CYP2C19 act 1, CYP2C9 inhib 9 and CYP2C19 inh -4.
For CN(Cc1ccco1)C(=O)C1CCC(=O)N1Cc1ccc(F)cc1 (stereo not given) the results were CYP2C9 activ 0.9, CYP2C19 act 0.9, CYP2C9 inhib 8, PLK1 inh -7, CYP2C19 inh 12 and PLK1 PBD inh 8.
For COc1ccccc1NC(=O)CSc1ncn(-c2ccccc2)n1 the results were CYP2C9 activ 0.8, CYP2C19 act 0.2, CYP2C9 inhib 19, PLK1 inh -1, CYP2C19 inh 76* and PLK1 PBD inh -6.
`O=[N+]([O-])c1cc([N+](=O)[O-])c(N2CCOCC2)cc1NCc1ccccc1` gave CYP2C9 activ 0.1, CYP2C19 act 0.7, CYP2C9 inhib 86*, PLK1 inh -7, CYP2C19 inh 29 and PLK1 PBD inh 36.
`COc1ccc(N(C(=O)c2ccco2)S(=O)(=O)c2ccccc2)cc1` gave CYP2C9 activ 0.1, CYP2C19 act 0.1, CYP2C9 inhib 92*, PLK1 inh -10, CYP2C19 inh 87* and PLK1 PBD inh 22.
`COc1cc(C(=O)Nc2ccccc2-c2nnn(CC(N)=O)n2)cc(OC)c1OC` gave CYP2C9 activ 0.2, CYP2C19 act 1.2, CYP2C9 inhib 78*, PLK1 inh -15, CYP2C19 inh -17 and PLK1 PBD inh 11.
COc1cccc(NC(=O)CCc2nc(-c3ccccc3F)no2)c1 was read as CYP2C9 activ 0.4, CYP2C19 act 0.7, CYP2C9 inhib 60*, PLK1 inh -3, CYP2C19 inh 26 and PLK1 PBD inh -12.
For Cc1ccc2[nH]c3c(c2c1)CCc1cn[nH]c1-3 the results were CYP2C9 activ 0.1, CYP2C19 act 0.3, CYP2C9 inhib 88*, PLK1 inh -2, CYP2C19 inh 70* and PLK1 PBD inh 12.
Screening O=S(=O)(c1ccc2nc(-c3ccco3)c(-c3ccco3)nc2c1)N1CCOCC1 returned CYP2C9 activ 0.1, CYP2C19 act 1, CYP2C9 inhib 91*, PLK1 inh -5, CYP2C19 inh 3 and PLK1 PBD inh 10.
`O=C(CCNc1ccc(F)c(Cl)c1)c1ccco1` gave CYP2C9 activ 0.8, CYP2C19 act 0.7, CYP2C9 inhib 20, PLK1 inh -15, CYP2C19 inh 32 and PLK1 PBD inh -5.
